In PubChem BioAssay (EPA / NIEHS):
Calls of active or inactive are those of the source. The calls were made as follows: active = hit-call score of the fitted dose curve at least 0.9, where 1 is the maximum; inactive = score below 0.9.

What was measured:
[1] = read-out: Plasminogen activator inhibitor-1 (PAI1), SERPINE1 (gene 5054); assay: BSK_hDFCGF_PAI1: BioMAP Diversity Plus: hDFCGF Assay for Plasminogen activator inhibitor-1 (PAI1) Biomarker Activity (AID 2283066); settings: primary human foreskin fibroblasts; actives raise or lower the signal
Procedure, shortened: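 PAI-1 levels, determined by ELISA, served as the endpoint in human foreskin fibroblast cultures exposed to compound for 24 h, with DMSO as baseline.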

[2] = read-out: Intercellular Adhesion Molecule 1 (ICAM1), ICAM1 (gene 3383); assay: BSK_KF3CT_ICAM1: BioMAP Diversity Plus: KF3CT Assay for Intercellular Adhesion Molecule 1 (ICAM1) Biomarker Activity (AID 2283067); settings: primary human keratinocytes with fibroblasts; actives raise or lower the signal
Procedure, shortened: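 Human keratinocyte–foreskin fibroblast co-culture was treated for 24 h. Cell-surface ICAM-1 was quantified by ELISA, fitted bidirectionally relative to DMSO. Cytotoxicity was checked in parallel cultures by SRB total-protein staining.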

[3] = read-out: Interferon-gamma inducible Protein 10 (IP10), CXCL10 (gene 3627); assay: BSK_KF3CT_IP10: BioMAP Diversity Plus: KF3CT Assay for Interferon-gamma inducible Protein 10 (IP10) Biomarker Activity (AID 2283068); settings: primary human keratinocytes with fibroblasts; actives raise or lower the signal
Procedure, shortened: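 In a primary skin co-culture of keratinocytes and fibroblasts, IP-10 is quantified by ELISA at 24 h after dosing. SRB staining of parallel wells monitors overt toxicity. Curves are fitted both directions against DMSO.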

[4] = BSK_KF3CT_SRB: Viability Assessment in the BioMAP Diversity Plus: KF3CT Assay (AID 2283069); settings: primary human keratinocytes with fibroblasts;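 also: total protein by sulforhodamine B staining as a cytotoxicity measure; fitted for both signal gain and loss against DMSO baseline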
Procedure, shortened: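 Human keratinocyte and foreskin fibroblast co-culture exposed to chemical for 24 h. Total protein measured in parallel cultures by 0.1% sulforhodamine B staining after 10% TCA fixation, read at 560 nm; bidirectional fit relative to DMSO.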

[5] = read-out: Interleukin-1 alpha (IL1a), IL1A (gene 3552); assay: BSK_KF3CT_IL1a: BioMAP Diversity Plus: KF3CT Assay for Interleukin-1 alpha (IL1a) Biomarker Activity (AID 2283070); settings: primary human keratinocytes with fibroblasts; actives raise or lower the signal
Procedure, shortened: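 Primary human keratinocyte plus foreskin fibroblast co-culture, dosed and measured at 24 h in 96-well plates. IL-1a level quantified by ELISA; bidirectional fit relative to DMSO.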

[6] = read-out: TIMP metallopeptidase inhibitor 2 (TIMP2), TIMP2 (gene 7077); assay: BSK_KF3CT_TIMP2: BioMAP Diversity Plus: KF3CT Assay for TIMP metallopeptidase inhibitor 2 (TIMP2) Biomarker Activity (AID 2283071); settings: primary human keratinocytes with fibroblasts; actives raise or lower the signal
Procedure, shortened: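 Keratinocyte–fibroblast co-culture, 24 h exposure; TIMP-2 ELISA, DMSO-normalised bidirectional fit. Parallel SRB (0.1%, TCA-fixed, 560 nm) total-protein staining gauges cytotoxicity.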

[7] = read-out: Transforming growth factor beta 1 (TGFb1), TGFB1 (gene 7040); assay: BSK_KF3CT_TGFb1: BioMAP Diversity Plus: KF3CT Assay for Transforming growth factor beta 1 (TGFb1) Biomarker Activity (AID 2283072); settings: primary human keratinocytes with fibroblasts; actives raise or lower the signal
Procedure, shortened: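 Signal changes in either direction, relative to DMSO, define activity here. TGF-b1 is read by ELISA from a human keratinocyte-fibroblast co-culture 24 h post-dose.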

[8] = read-out: C-C motif chemokine 2 (Homo sapiens) (UniProt P13500); assay: BSK_KF3CT_MCP1: BioMAP Diversity Plus: KF3CT Assay for Monocyte Chemoattractant Protein 1 (MCP1/CCL2) Biomarker Activity (AID 2283073); settings: primary human keratinocytes with fibroblasts; actives raise or lower the signal
Procedure, shortened: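 Human keratinocyte–foreskin fibroblast co-culture; MCP-1 measured by ELISA 24 h after dosing. Bidirectional fit vs DMSO; cytotoxicity tracked by SRB total protein in parallel cultures.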

[9] = read-out: urokinase plasminogen activator (uPA), PLAU (gene 5328); assay: BSK_KF3CT_uPA: BioMAP Diversity Plus: KF3CT Assay for urokinase plasminogen activator (uPA) Biomarker Activity (AID 2283075); settings: primary human keratinocytes with fibroblasts; actives raise or lower the signal
Procedure, shortened: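 Primary human keratinocyte/foreskin fibroblast co-culture exposed to chemical; uPA measured by ELISA at 24 h. Bidirectional fit versus DMSO, with parallel SRB total-protein staining for cytotoxicity.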

CD40, CD40 (gene 958) = assay: BSK_LPS_CD40: BioMAP Diversity Plus: LPS Assay for CD40 Biomarker Activity (AID 2283076); settings: primary human HUVEC with PBMC; actives raise or lower the signal
Procedure, shortened: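 HUVEC plus PBMC co-culture stimulated with LPS; CD40 quantified by ELISA 24 h after compound dosing. Fitting was bidirectional relative to DMSO. SRB staining of parallel cultures flagged overt cytotoxicity.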

[10] = read-out: E-selectin (Homo sapiens) (UniProt P16581); assay: BSK_LPS_Eselectin: BioMAP Diversity Plus: LPS Assay for Eselectin Biomarker Activity (AID 2283077); settings: primary human HUVEC with PBMC; actives raise or lower the signal
Procedure, shortened: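 Human umbilical vein endothelial cells co-cultured with PBMC under LPS stimulation; cell-surface E-selectin measured by ELISA 24 h after dosing. Change in either direction versus DMSO, with SRB total-protein staining in parallel cultures for cytotoxicity.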

[11] = read-out: Interleukin-8 (IL8), CXCL8 (gene 3576); assay: BSK_LPS_IL8: BioMAP Diversity Plus: LPS Assay for Interleukin-8 (IL8) Biomarker Activity (AID 2283078); settings: primary human HUVEC with PBMC; actives raise or lower the signal
Procedure, shortened: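 Human umbilical vein endothelial cells co-cultured with PBMC, LPS-stimulated, exposed to compound for 24 h. IL-8 quantified by ELISA; fitted in both directions against DMSO, with SRB total-protein staining of parallel cultures for cytotoxicity.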

[12] = BSK_LPS_SRB: Viability Assessment in the BioMAP Diversity Plus: LPS Assay (AID 2283079); settings: primary human HUVEC with PBMC;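 also: total protein by sulforhodamine B absorbance as a cytotoxicity measure; measured one day after compound addition; fitted in both directions against DMSO so loss or gain of signal counts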
Procedure, shortened: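 Co-culture of human umbilical vein endothelial cells and PBMC, read 24 h after dosing. Total protein by 0.1% SRB staining after 10% TCA fixation, absorbance at 560 nm; bidirectional fit against DMSO.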

[13] = read-out: Interleukin-1 alpha (IL1a), IL1A (gene 3552); assay: BSK_LPS_IL1a: BioMAP Diversity Plus: LPS Assay for Interleukin-1 alpha (IL1a) Biomarker Activity (AID 2283080); settings: primary human HUVEC with PBMC; actives raise or lower the signal
Procedure, shortened: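 Human umbilical vein endothelial cells co-cultured with PBMC and stimulated with LPS; IL-1a measured by ELISA 24 h after dosing. Bidirectional fitting against DMSO; cytotoxicity checked by SRB staining in parallel cultures.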

[14] = read-out: Monocyte Chemoattractant Protein-1 (MCP1), CCL2 (gene 6347); assay: BSK_LPS_MCP1: BioMAP Diversity Plus: LPS Assay for Monocyte Chemoattractant Protein-1 (MCP1) Biomarker Activity (AID 2283081); settings: primary human HUVEC with PBMC; actives raise or lower the signal;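 as to AC50: secreted MCP-1 protein quantified by ELISA in culture supernatant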
Procedure, shortened: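 Human umbilical vein endothelial cells co-cultured with PBMC, LPS-stimulated; secreted MCP-1 measured by ELISA 24 h after compound addition. Bidirectional curve fitting against DMSO baseline; SRB total-protein staining in parallel cultures for cytotoxicity.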

[15] = BSK_LPS_PGE2: BioMAP Diversity Plus: LPS Assay for Prostaglandin E2 (PGE2) Biomarker Activity (AID 2283082); settings: primary human HUVEC with PBMC; actives raise or lower the signal;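 as to AC50: secreted prostaglandin E2 measured by ELISA in LPS-stimulated co-culture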
Procedure, shortened: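 Endpoint derived from bidirectional curve fitting versus DMSO of ELISA-measured PGE2 in LPS-stimulated human primary vascular co-culture (HUVEC with PBMC) harvested at 24 h.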

[16] = read-out: Macrophage colony-stimulating factor (MCSF), CSF1 (gene 1435); assay: BSK_LPS_MCSF: BioMAP Diversity Plus: LPS Assay for Macrophage colony-stimulating factor (MCSF) Biomarker Activity (AID 2283083); settings: primary human HUVEC with PBMC; actives raise or lower the signal
Procedure, shortened: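 HUVEC–PBMC co-culture, M-CSF measured by ELISA 24 h after chemical dosing. Fitted in both directions relative to DMSO as negative control; overt cytotoxicity assessed by SRB total-protein staining in parallel cultures.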

[17] = read-out: Tissue Factor, F3 (gene 2152); assay: BSK_LPS_TissueFactor: BioMAP Diversity Plus: LPS Assay for Tissue Factor Biomarker Activity (AID 2283084); settings: primary human HUVEC with PBMC; actives raise or lower the signal
Procedure, shortened: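 Human umbilical vein endothelial cells co-cultured with PBMC were dosed with compound. Cell-surface CD142 was measured by ELISA 24 h later. Activity was fitted bidirectionally against DMSO, with SRB total-protein staining in parallel cultures for cytotoxicity.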

[18] = read-out: Tumor necrosis factor (Homo sapiens) (UniProt P01375); assay: BSK_LPS_TNFa: BioMAP Diversity Plus: LPS Assay for Tumour Necrosis Factor alpha (TNFa) Biomarker Activity (AID 2283085); settings: primary human HUVEC with PBMC; actives raise or lower the signal;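 as to AC50: TNFa protein level quantified by ELISA in the co-culture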
Procedure, shortened: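 Primary human vascular co-culture of HUVEC and PBMC; TNFa ELISA 24 h after treatment, analysed as increase or decrease relative to DMSO control.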

[19] = read-out: Matrix Metallopeptidase 9 (MMP9), MMP9 (gene 4318); assay: BSK_KF3CT_MMP9: BioMAP Diversity Plus: KF3CT Assay for Matrix Metallopeptidase 9 (MMP9) Biomarker Activity (AID 2283074); settings: primary human keratinocytes with fibroblasts; actives raise or lower the signal;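 as to AC50: MMP9 protein level quantified by ELISA in the co-culture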
Procedure, shortened: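 Human keratinocyte and foreskin fibroblast co-culture exposed to chemicals for 24 h; MMP9 biomarker measured by ELISA, bidirectional fitting relative to DMSO; cytotoxicity tracked by SRB total protein staining in parallel cultures.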

E-selectin (Homo sapiens), sequence (P16581 whole entry, looked up): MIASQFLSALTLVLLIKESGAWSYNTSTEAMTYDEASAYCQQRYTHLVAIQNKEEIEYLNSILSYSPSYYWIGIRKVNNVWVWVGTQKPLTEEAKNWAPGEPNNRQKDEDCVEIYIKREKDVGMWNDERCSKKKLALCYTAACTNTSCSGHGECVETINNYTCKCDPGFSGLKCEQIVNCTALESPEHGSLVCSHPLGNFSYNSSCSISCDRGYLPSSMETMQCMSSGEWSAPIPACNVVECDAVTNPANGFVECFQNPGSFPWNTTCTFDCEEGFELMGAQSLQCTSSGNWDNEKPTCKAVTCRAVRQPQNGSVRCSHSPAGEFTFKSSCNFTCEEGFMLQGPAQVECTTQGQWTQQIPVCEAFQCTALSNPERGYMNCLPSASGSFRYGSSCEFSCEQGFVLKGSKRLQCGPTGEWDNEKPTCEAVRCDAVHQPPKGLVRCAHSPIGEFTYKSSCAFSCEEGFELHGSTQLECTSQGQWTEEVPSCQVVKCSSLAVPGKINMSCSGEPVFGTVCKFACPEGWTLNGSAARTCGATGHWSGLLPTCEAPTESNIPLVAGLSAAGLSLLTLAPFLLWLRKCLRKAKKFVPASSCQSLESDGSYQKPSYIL
Tumor necrosis factor (Homo sapiens), sequence (P01375 whole entry, looked up): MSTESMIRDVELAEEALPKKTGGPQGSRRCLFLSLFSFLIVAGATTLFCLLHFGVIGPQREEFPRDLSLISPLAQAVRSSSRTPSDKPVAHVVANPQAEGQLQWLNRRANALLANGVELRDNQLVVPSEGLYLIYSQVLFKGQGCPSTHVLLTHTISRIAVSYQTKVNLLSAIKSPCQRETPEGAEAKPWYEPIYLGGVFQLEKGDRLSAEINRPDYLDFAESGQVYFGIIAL

CC[C@H](C)C(=O)O[C@H]1C[C@@H](C)C=C2C=C[C@H](C)[C@H](CC[C@@H]3C[C@@H](O)CC(=O)O3)[C@H]21
AC50 [1]: 31.9 µM (active)
AC50 [2]: 33.6 µM (active)
AC50 [3]: 34.6 µM (active)
AC50 [4]: 31.7 µM (active)
AC50 [5]: 33.5 µM (active)
AC50 [6]: 33.8 µM (active)
AC50 [7]: 33.3 µM (active)
AC50 [8]: 32.5 µM (active)
AC50 [9]: 32.5 µM (active)
AC50 (CD40, CD40 (gene 958)): 13.8 µM (active)
AC50 [10]: 0.398 µM (active)
outcome [11]: inactive
AC50 [12]: 3.95 µM (active)
AC50 [13]: 3.95 µM (active)
outcome [14]: inactive
outcome [15]: inactive
AC50 [16]: 34 µM (active)
outcome [17]: inactive
AC50 [18]: 33.5 µM (active)

COc1ccc2sc(C(=O)Nc3nnn[nH]3)c(OC(C)C)c2c1
AC50 [1]: 6.57 µM (active)
AC50 [2]: 24 µM (active)
AC50 [3]: 25.4 µM (active)
AC50 [4]: 26.1 µM (active)
AC50 [5]: 19.9 µM (active)
AC50 [6]: 19.9 µM (active)
AC50 [7]: 19.9 µM (active)
AC50 [8]: 16.7 µM (active)
AC50 [19]: 27 µM (active)
AC50 [9]: 29.5 µM (active)
AC50 (CD40, CD40 (gene 958)): 7.18 µM (active)
AC50 [10]: 23.4 µM (active)
AC50 [12]: 9.83 µM (active)
AC50 [13]: 13.2 µM (active)
AC50 [14]: 19.8 µM (active)
AC50 [15]: 34.1 µM (active)
AC50 [16]: 14.1 µM (active)
AC50 [17]: 33.2 µM (active)
AC50 [18]: 28.9 µM (active)

CCN(C(=O)c1cc(C)cc(OC[C@H](C)Nc2ccncc2)c1)C(C)C
outcome [1]: inactive
outcome [2]: inactive
outcome [3]: inactive
outcome [4]: inactive
outcome [5]: inactive
outcome [6]: inactive
outcome [7]: inactive
outcome [19]: inactive
AC50 [9]: 13.5 µM (active)
outcome (CD40, CD40 (gene 958)): inactive
outcome [10]: inactive
outcome [12]: inactive
outcome [13]: inactive
outcome [14]: inactive
outcome [16]: inactive
outcome [17]: inactive
outcome [18]: inactive
